These results are taken from PubChem BioAssay.

A short description of experiment [1]: small molecules captured by biotinylated probe aFSTL3 – biochemical, small-molecule microarray, fluorescence 635/667, stem cell growth factor project, primary screen (AID 1064).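 Also: measures binding of the biotinylated anti-FSTL3 antibody to printed compounds.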 The following applies: higher = more signal.
Experiment [2] in a line: binders from COS7 lysate, DM2A8 probe, primary screen, torsin A project, cell lysate, small-molecule microarray, fluorescence 635/667 (AID 1065). The following applies: higher = more signal, COS7 lysate expressing mutant human TOR1A.
Experiment [3] can be described thus: small molecules captured by biotinylated probe aFGF2 – biochemical, small-molecule microarray, fluorescence 635/667, stem cell growth factor project, primary screen (AID 1067).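 Also: measures binding of biotinylated aFGF2 protein to printed compounds on slides; z-score merges feature fluorescence and signal-to-noise across triplicate slides.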 The following applies: higher = more signal.
The nature of experiment [4]: small molecules captured by biotinylated probe aFGF10 – biochemical, small-molecule microarray, fluorescence 635/667, stem cell growth factor project, primary screen (AID 1071).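 Also: score merges 667 nm spot intensity and signal to noise from triplicate slides.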 The following applies: higher = more signal.
Experiment [5] addresses Neurogenic locus notch homolog protein 2 (Homo sapiens) (UniProt Q04721). The experiment in a line: small molecules binding Notch2 protein – biochemical, small-molecule microarray, 635 nm fluorescence, stem cell growth factors, primary screen (AID 1073). Conditions: higher = more signal.
Experiment [6] deals with Pro-neuregulin-1, membrane-bound isoform (Homo sapiens) (UniProt Q02297). The experiment is described as follows: small molecules binding neuregulin-1 protein – biochemical, small-molecule microarray, fluorescence 635/667, psychiatric disease protein project, primary screen (AID 1075).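 Also: score combines 667 nm spot fluorescence with signal to noise.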 The following applies: NRG1 binding, 635 nm fluorescence, higher = more signal.
Experiment [7] deals with Neuregulin-1 EGF-like domain. The experiment is described as follows: small molecules binding NRG1 EGF domain – biochemical, small-molecule microarray, 635 nm fluorescence, primary screen (AID 1081).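 Also: binding of the protein to compounds printed on small-molecule microarray slides.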 Conditions: higher = more signal.
Experiment [8] can be described thus: FRG1 expression reporter modulators in myotubes – cell-based, C2C12 myotubes, firefly/Renilla luciferase, luminescence, FRG1 inhibition for FSHD, primary screen (AID 1084). Conditions: FRG1 promoter luciferase, higher = more signal, called active from +8 up or from −8 down.
The nature of experiment [9]: small molecules captured by biotinylated probe aFST – biochemical, small-molecule microarray, fluorescence 635/667, stem cell growth factor project, primary screen (AID 1086).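 Also: score merges 667 nm fluorescence with signal-to-noise of each printed compound spot.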 Conditions: higher = more signal.
The nature of experiment [10]: binders of probe aHhip on microarray, primary screen, stem cell growth factor project, biochemical, small-molecule microarray, fluorescence 635/667 (AID 1087).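 Also: score merges spot fluorescence at 667nm with spot signal to noise ratio.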 The following applies: higher = more signal.

Each structure is given as a SMILES string. Activity calls are given as the source filed them.

Pro-neuregulin-1, membrane-bound isoform (Homo sapiens), sequence (Q02297 whole entry, looked up, the tested form may be a part, canonical isoform): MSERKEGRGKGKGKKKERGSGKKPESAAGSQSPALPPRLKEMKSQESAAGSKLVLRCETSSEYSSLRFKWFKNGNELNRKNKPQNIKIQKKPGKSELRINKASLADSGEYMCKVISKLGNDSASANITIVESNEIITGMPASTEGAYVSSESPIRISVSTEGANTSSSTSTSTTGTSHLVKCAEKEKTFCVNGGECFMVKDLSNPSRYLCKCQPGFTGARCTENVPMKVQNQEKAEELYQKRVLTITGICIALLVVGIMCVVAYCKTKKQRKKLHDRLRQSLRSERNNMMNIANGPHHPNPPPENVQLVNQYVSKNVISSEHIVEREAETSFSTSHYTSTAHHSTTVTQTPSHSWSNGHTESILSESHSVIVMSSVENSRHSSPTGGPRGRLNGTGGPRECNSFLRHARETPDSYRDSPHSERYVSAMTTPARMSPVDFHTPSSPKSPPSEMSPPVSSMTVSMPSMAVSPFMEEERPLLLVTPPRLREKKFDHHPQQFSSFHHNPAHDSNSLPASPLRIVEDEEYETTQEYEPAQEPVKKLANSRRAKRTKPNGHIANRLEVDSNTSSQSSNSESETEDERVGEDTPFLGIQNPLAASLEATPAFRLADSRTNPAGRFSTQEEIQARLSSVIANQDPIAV
Neurogenic locus notch homolog protein 2 (Homo sapiens), sequence (Q04721 whole entry, looked up, canonical isoform): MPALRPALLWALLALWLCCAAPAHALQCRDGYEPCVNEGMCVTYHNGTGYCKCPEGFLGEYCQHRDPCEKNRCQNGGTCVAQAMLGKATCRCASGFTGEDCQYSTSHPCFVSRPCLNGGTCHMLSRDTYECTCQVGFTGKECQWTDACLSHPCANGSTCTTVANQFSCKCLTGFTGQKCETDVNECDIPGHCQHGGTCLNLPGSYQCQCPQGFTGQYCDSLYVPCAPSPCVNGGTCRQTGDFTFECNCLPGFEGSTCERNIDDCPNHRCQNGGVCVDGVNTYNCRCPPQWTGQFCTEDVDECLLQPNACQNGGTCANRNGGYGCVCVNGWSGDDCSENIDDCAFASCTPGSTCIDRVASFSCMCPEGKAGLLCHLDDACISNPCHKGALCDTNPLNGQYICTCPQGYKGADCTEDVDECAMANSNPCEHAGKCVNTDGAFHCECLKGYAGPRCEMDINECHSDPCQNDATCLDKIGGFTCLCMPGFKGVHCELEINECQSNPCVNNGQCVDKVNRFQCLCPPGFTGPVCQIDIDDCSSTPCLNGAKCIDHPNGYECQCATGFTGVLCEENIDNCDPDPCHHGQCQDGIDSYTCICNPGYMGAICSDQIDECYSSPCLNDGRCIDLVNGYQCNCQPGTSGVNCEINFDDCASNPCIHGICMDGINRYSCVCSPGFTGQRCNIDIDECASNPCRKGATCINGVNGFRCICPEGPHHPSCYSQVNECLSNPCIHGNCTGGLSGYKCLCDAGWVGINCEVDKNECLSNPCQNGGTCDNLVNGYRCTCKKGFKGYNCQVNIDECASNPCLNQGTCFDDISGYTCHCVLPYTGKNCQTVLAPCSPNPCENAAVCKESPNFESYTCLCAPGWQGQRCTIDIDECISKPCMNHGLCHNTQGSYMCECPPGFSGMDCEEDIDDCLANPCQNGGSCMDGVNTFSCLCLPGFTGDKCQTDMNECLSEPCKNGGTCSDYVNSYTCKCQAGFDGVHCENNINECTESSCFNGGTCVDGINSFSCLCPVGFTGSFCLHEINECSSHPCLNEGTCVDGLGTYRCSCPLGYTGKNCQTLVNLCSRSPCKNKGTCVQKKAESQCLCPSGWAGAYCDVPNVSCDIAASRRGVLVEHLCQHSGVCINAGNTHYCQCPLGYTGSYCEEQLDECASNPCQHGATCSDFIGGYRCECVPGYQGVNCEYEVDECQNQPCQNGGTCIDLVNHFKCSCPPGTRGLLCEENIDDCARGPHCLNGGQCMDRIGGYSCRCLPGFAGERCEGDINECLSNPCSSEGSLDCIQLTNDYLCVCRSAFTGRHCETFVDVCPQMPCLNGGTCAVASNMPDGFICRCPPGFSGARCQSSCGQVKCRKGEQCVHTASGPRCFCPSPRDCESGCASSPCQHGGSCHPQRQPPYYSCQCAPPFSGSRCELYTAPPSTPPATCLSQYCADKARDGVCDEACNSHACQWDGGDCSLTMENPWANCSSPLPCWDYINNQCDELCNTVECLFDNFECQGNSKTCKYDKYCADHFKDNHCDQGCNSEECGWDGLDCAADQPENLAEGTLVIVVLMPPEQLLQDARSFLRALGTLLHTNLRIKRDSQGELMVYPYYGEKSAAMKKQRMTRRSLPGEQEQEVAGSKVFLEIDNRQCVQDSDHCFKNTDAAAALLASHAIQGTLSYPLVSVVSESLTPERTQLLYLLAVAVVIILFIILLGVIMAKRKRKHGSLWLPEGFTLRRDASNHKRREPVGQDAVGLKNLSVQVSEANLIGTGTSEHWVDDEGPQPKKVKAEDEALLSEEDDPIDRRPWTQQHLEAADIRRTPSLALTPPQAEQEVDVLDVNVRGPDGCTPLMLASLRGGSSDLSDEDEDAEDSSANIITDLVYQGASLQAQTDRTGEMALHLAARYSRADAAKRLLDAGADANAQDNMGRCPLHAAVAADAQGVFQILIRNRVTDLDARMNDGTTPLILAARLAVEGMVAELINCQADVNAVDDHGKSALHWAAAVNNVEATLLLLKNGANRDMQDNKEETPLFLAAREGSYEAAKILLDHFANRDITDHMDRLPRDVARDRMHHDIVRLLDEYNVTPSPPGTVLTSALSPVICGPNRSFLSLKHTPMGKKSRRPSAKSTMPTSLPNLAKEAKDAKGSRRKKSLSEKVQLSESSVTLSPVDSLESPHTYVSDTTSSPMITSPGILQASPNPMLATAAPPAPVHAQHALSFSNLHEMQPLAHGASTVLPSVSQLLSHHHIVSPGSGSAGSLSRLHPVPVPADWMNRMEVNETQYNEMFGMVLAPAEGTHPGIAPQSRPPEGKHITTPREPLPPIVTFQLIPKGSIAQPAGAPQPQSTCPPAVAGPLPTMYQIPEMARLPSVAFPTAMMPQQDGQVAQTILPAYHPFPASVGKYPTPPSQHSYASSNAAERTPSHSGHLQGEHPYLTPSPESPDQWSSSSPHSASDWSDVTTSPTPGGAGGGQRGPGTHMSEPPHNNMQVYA

Turning to `COc1cccc([C@H]2Oc3ccc(OC)cc3C(=NOC(C)CN3CCCCc4nc(C)c(C)cc43)[C@@H]2O)c1` (stereo not given in full), the composite z-score was 0.161 in experiment [1]; -0.0173 in [2]; -0.0005 in [3]; 0.561 in [4]; 0.0879 in experiment [5]; 0.996 in [6]. The composite z-score in experiment [7] was 0.632; in experiment [9], -0.0285; in [10] it was 0.0854. Further, the z-score in experiment [8] is -2.06 (inactive).

As to `CCOC(=O)[C@H](Cc1ccccc1)NC(=O)CCC1CC(OC(=O)NCCc2ccc(F)cc2)CC2(CCCC(COC(=O)NCCCN3CCCC3=O)O2)O1` (stereo not given in full), the composite z-score was -0.478 in [1]; 0.291 in [2]; -0.0628 in [3]; 0.328 in experiment [4]; 1.16 in experiment [5]; 0.533 in [6]. In addition, the composite z-score is 0.394 in experiment [7], 0.326 in experiment [9] and -0.0994 in experiment [10]. In experiment [8], the z-score was -1.9 (inactive).

Regarding `COCCNC(=O)OCC1CCCC2(CC(OC(=O)NCc3ccc4c(c3)OCO4)CC(CCC(=O)N[C@@H](C)C(=O)OC)O2)O1` (stereo not given in full), the composite z-score was -0.463 in experiment [1]; 0.362 in [2]; -0.116 in experiment [3]; 0.387 in experiment [4]; 1.05 in experiment [5]; 0.191 in [6]. Further, the values for the composite z-score in experiment [7], in experiment [9] and in [10] were 0.699, 0.171 and -0.0994, respectively. In addition, the z-score in experiment [8] was 0.502 (inactive).

`CCOC(=O)[C@H](CC(C)C)NC(=O)CCC1CC(OC(=O)NCCc2ccc(F)cc2)CC2(CCCC(COC(=O)NCCc3ccc(Cl)cc3)O2)O1` (stereo not given in full): the composite z-score in experiment [1] is -0.543; in experiment [2] it was 1; in experiment [3] it was -0.0267; in experiment [4] it was 0.491; in [5], 0.74; in experiment [6], 0.0742. Also, the composite z-score in experiment [7] was found to be 1.06; in [9] it was 0.197; in experiment [10] it was 0.208. Also, the z-score in experiment [8] was 1.57 (inactive).

As to `COC(=O)[C@H](C)NC(=O)CCC1CC(OC(=O)NCc2ccc3c(c2)OCO3)CC2(CCCC(COC(=O)NCc3cccc(C(F)(F)F)c3)O2)O1` (stereo not given in full), the composite z-score in experiment [1] was -0.0199; in experiment [2], 0.325; in experiment [3] it was -0.1; in [4], 0.688; in experiment [5] it was 0.679; in experiment [6], 0.151. Also, the results for the composite z-score in experiment [7], in experiment [9] and in experiment [10] were 0.795, 0.307 and 1.19, respectively. The z-score in [8] is -0.15 (inactive).

In the case of `CCOC(=O)[C@H](CC(C)C)NC(=O)CCC1CC(OC(=O)NCCc2ccc(F)cc2)CC2(CCCC(COC(=O)NCC3CCCCC3)O2)O1` (stereo not given in full), the composite z-score was -0.595 in [1]; 0.101 in experiment [2]; -0.0652 in experiment [3]; 0.817 in [4]; 0.482 in experiment [5]; 0.301 in experiment [6]. Further, the composite z-score in experiment [7] is 1.1; in experiment [9], -0.0627; in [10], -0.19. Besides, the z-score in experiment [8] was 0.605 (inactive).

Consider `COc1ccc(O[C@@H]2[C@H](O)CO[C@@H]2C=Cc2ccccc2)cc1`, for which the composite z-score in [1] was -0.277; in experiment [2], 0.232; in experiment [3], -0.0482; in experiment [4], 0.336; in experiment [5] it was -0.0587; in experiment [6] it was 0.46. The composite z-score turned out to be 0.102 in experiment [7], 0.0116 in experiment [9] and 0.281 in experiment [10]. Besides, the z-score in [8] is -0.136 (inactive).

As for `C#CCCCON=C1C[C@@H](O)[C@@H](O)[C@@H]2[C@@H]3C(=O)N(CC)C(=O)[C@@H]3CC[C@@H]12`, the composite z-score in experiment [1] is -0.572; in experiment [2] it was 0.278; in experiment [3], -0.143; in experiment [4] it was 0.722; in experiment [5], 0.656; in experiment [6], 0.614. Besides, the values for the composite z-score in experiment [7], in experiment [9] and in experiment [10] were 0.636, 0.276 and 0.235, respectively. Further, the z-score in experiment [8] was -0.0351 (inactive).

As to `CCOC(=O)CCN1C(=O)[C@H]2[C@H]3[C@H](O)[C@H](O)CC(=NOCc4ccccc4)[C@H]3CC[C@H]2C1=O`, the composite z-score in experiment [1] was 1.08; in [2], -0.164; in experiment [3], -0.121; in experiment [4], 0.11; in experiment [5] it was 0.206; in [6], -0.188. The composite z-score in experiment [7] is -0.368; in experiment [9], 0.494; in experiment [10], -0.236. For the same compound, in experiment [8], the z-score is -0.0531 (inactive).

As for `CO[C@H]1COC(=O)CC=C[C@H](C)[C@@H](OC)COC(=O)[C@@H](C)COC(=O)CC=C[C@@H]1C`, the composite z-score in experiment [1] is -0.834; in experiment [2], 2.17; in experiment [3], -0.152; in experiment [4] it was -0.938; in [5], -1.22; in experiment [6] it was -0.652. Moreover, the composite z-score was -0.513 in [7], 0.0281 in experiment [9] and 0.106 in [10]. Also, the z-score in experiment [8] is -0.862 (inactive).

`CC(=O)OC[C@H]1O[C@H](CCON=C2[C@H]3CCn4c(=O)n(-c5ccccc5)c(=O)n4[C@H]3[C@H](O)[C@@H]3O[C@H]23)C=C[C@@H]1OC(C)=O`: the composite z-score in experiment [1] was -0.47; in experiment [2] it was 0.141; in [3], -0.0218; in experiment [4], 0.448; in [5] it was 0.57; in experiment [6] it was -0.147. In addition, the values for the composite z-score in experiment [7], in [9] and in experiment [10] were 0.18, 0.476 and 0.163, respectively. In addition, in [8], the z-score was -0.513 (inactive).

As for `C=CC[C@@H]1C=C[C@H](ON=C2[C@H]3CCn4c(=O)n(-c5ccccc5)c(=O)n4[C@H]3[C@H](O)[C@@H]3O[C@H]23)[C@@H](CO)O1`, the composite z-score was -0.356 in [1]; 0.189 in experiment [2]; -0.065 in [3]; 0.274 in experiment [4]; 0.502 in [5]; 0.19 in experiment [6]. The composite z-score in experiment [7] is 0.0586; in experiment [9], 0.0716; in [10] it was 0.104. For the same compound, in [8], the z-score was -0.299 (inactive).

With `O=C1CCCC=C1C(O)CCOC(c1ccccc1)(c1ccccc1)c1ccccc1` (stereo not given), the composite z-score in [1] is -0.282; in experiment [2], 0.422; in experiment [3], -0.144; in experiment [4] it was 0.0954; in [5], -0.0617; in [6], -0.229. For the same compound, the composite z-score in [7] was -0.132; in experiment [9], -0.405; in [10], -0.069. Besides, in experiment [8], the z-score is -0.0611 (inactive).

Turning to `CCOC(=O)[C@H](CC(C)C)NC(=O)CCC1CC(OC(=O)NCc2cccc3ccccc23)CC2(CCCC(COC(=O)NCc3ccncc3)O2)O1` (stereo not given in full), the composite z-score in experiment [1] was -0.678; in experiment [2], 0.298; in experiment [3], -0.151; in [4] it was 0.633; in experiment [5], 1.12; in [6], 0.547. The composite z-score in [7] is 0.783; in [9] it was 0.407; in experiment [10], -0.236. The z-score in experiment [8] is -0.689 (inactive).

Consider `CC(C)CON=C1C[C@@H](O)[C@@H](O)[C@@H]2[C@@H]3C(=O)N(C[C@@H]4CCCO4)C(=O)[C@@H]3CC[C@@H]12`, for which the composite z-score in [1] was -0.308; in experiment [2], -0.0385; in [3], -0.132; in experiment [4], 0.0654; in experiment [5] it was -0.489; in experiment [6] it was -0.672. The composite z-score is -0.321 in experiment [7], -0.271 in [9] and -0.0994 in experiment [10]. The z-score in experiment [8] was -0.108 (inactive).

With `COC(=O)CC=C[C@@H](C)[C@@H](C=NOC[C@H]1O[C@H](c2ccccc2)C=C[C@@H]1Oc1ccc(OC)cc1)OC`, the composite z-score was -0.309 in experiment [1]; -0.0766 in experiment [2]; -0.14 in experiment [3]; 0.304 in [4]; -0.639 in experiment [5]; -0.549 in [6]. In addition, the composite z-score in [7] is -0.282; in experiment [9] it was -0.251; in experiment [10], 0.0373. Further, the z-score in experiment [8] is 0.532 (inactive).

For the compound `CON=C[C@@H](NS(=O)(=O)c1ccc(C)cc1)[C@H](C)C=CCC(=O)OC`, the composite z-score was -0.303 in [1]; 0.0827 in [2]; -0.125 in experiment [3]; -0.224 in experiment [4]; -0.98 in experiment [5]; -0.23 in [6]. For the same compound, the composite z-score in [7] is 0.0812; in experiment [9] it was -0.371; in [10] it was -0.189. Besides, the z-score in experiment [8] is 0.494 (inactive).
